Rows were chosen to be rich in hits. Some 6.1% of all compounds tested hit in one or more screens of this group.
D1 potentiator = human D1 dopamine receptor positive modulation; actives 0.036% (n = 360,000); HEK293 TREx D1 cells, calcium flux, dopamine EC20 potentiation; potentiation, % at 10 µM; in the data active means potentiation above about 30%; further: 0% is about no effect
Target sequence (P21728 whole entry, looked up): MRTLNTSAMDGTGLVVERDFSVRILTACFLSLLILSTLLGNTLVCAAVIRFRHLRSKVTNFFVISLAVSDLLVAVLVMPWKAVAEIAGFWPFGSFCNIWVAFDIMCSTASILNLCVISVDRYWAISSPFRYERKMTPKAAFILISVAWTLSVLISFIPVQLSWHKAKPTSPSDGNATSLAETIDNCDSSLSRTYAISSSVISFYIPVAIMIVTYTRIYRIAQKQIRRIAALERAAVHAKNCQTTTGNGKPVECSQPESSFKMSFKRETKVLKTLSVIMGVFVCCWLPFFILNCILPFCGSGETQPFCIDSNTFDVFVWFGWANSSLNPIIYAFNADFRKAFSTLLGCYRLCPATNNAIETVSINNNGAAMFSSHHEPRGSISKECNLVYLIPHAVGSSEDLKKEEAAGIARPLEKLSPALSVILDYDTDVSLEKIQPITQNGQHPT
D3 antag = D3 dopamine receptor (human) antagonism; actives 2.5% (n = 360,000); max response, negative = inhibition, %; D3R cells, DiscoveRx beta-arrestin luminescence, antagonist mode; stronger effect = lower value; AID 652054; in the data active means max response below about -50%; inconclusive means no clear call, values can overlap the other calls; further: on the % scale 0 is the no-effect control and ±100 the full control effect
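Cells plated overnight at 1500 cells/well, then exposed to library compounds with dopamine controls for 90 minutes at 37 degrees C. DiscoveRx reagent added for 30–60 minutes at room temperature; luminescence read, quantitative HTS format.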
ERG Ets-DNA blk = inhibitors of human ERG Ets domain-DNA interaction; P11308; fluorescence polarization, His-ERG Ets domain / labelled DNA; Potency, µM (highest dose often 76.9 µM), inactives show at the highest dose FP activity, negative = inhibition, most hits filed as inhibitors; actives 0.028% (n = 370,000); AID 624246; active means well fitted inhibition curve with a large enough effect in the polarisation, with a control signal flat; inconclusive means small, poorly fitted or top-dose-only effect, or effect the other way, or a change in a side signal; inactive means no such curve, though single readings can be large or run the other way; the % refers to the polarisation;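 further: polarization taken with two DNA probes labelled with fluorescein and Texas red; potency means the concentration at half of the fitted maximal effect; % of control where 0% means no effect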
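His-tagged ERG Ets domain (1 uM in the protein solution; 300mM KCl, 50mM Tris-HCl, 1mM EDTA, 1mM DTT, pH 7.5) received compound, then a probe mix of 5 nM fluorescein-DNA and 100nM Texas-615-DNA. Fluorescence polarization was read for both dyes.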
D1 antagonist = antagonists of human D1 dopamine receptor | activity change, negative = inhibition, % at 10 µM | actives 3.2% (n = 360,000) | HEK293 TREx D1 cells, calcium flux, dopamine EC80; stronger effect = lower value; in the data active means activity change below about -30%; further: on the % scale 0 is the no-effect control and ±100 the full control effect
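Calcium flux readout: force-coupled, inducible Hek293 Trex D1 line, cells induced overnight at 30 C with tetracycline, dye-loaded 30–90 min at RT. Antagonism scored against EC80 dopamine challenge given 180 s after compound.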
DRD3 agonist = D3 dopamine receptor (human) agonism; P35462; D3R DiscoveRx beta-arrestin cells, luminescence, 90 min; max activation, %; actives 0.58% (n = 410,000); AID 652048; in the data active means max activation above about 30%; further: 0% is about no effect
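Agonist mode: compounds and dopamine controls were applied to plated cells for 90 min at 37 degrees C after an overnight attachment at 1500 cells/well. Luminescent read-out followed 30 - 60 minutes at room temperature with DiscoveRx detection reagent.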
D1 ag = human D1 receptor agonism. actives 1% (n = 360,000). HEK293 T-REx D1 cells, calcium flux, agonist mode. activation, % at 2 µM. P21728; in the data active means activation above about 30%; further: 0% is about no effect
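Inducible HEK293 T-REx D1 cells, force-coupled to calcium signalling, were plated at 4000 cells/well with tetracycline and held overnight at 30 C. After no-wash calcium dye loading, compound-evoked calcium rise over 180 s flagged agonists.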
The depositor's hits bear a star; ? = inconclusive; / = no result shown.

SMILES	D1 potentiator	D3 antag	ERG Ets-DNA blk	D1 antagonist	DRD3 agonist	D1 ag
CN1CC(=O)N/C1=N\C(=O)Nc1ccc(O)cc1	2.2	5.4	-12.0%	1.5	3.1	4.4
FC(F)(F)c1ccccc1Cc1c(-c2cccc(Cl)c2)nc2ccc(Cl)cn12	/	-15.4	/	/	56.7*	/
CCn1c(=O)c2c(n3cnnc13)-c1ccccc1CC21CCCCC1	0.5	9.1	7.0%	6.3	4.1	1.2
CCOC(=O)[C@]12CCCC=C1N(Cc1ccc3c(c1)OCO3)C(=O)[C@H](CC(=O)NCCCCc1ccccc1)C2	/	-50.7*	/	/	-0.1	/
Cc1nc(N2CCN(c3ccccc3)CC2)[nH]c(=O)c1Cc1cccc2ccccc12	-4.5	/	/	-11.3	/	2.8
O=[S+]([O-])(c1c(F)cccc1F)N1CCN([S+](=O)([O-])c2csc3ccccc23)CC1	-4.2	/	/	-20.7	/	5.6
CC1=C(C(=O)Nc2ccccc2)C(c2ccco2)C(C#N)=C(SCC(=O)OC(C)C)N1 (stereo not given)	-3.4	31.7	0.3%	-12.1	58.5*	4.2
COc1cccc2c1C(=O)c1c(O)c3c(c(O)c1C2=O)C[C@](O)(C(C)=O)C[C@H]3O[C@@H]1C[C@@H](N)[C@@H](O)[C@@H](C)O1	-3.9	0.0	?	-34.9*	-37.8	3.4
Cc1ccc(C)c(NC(=O)CSc2ccc(-c3cccs3)nn2)c1	-7.5	1.6	13.4%	-80.9*	7.6	0.6
S=C(Nc1ccc(Cl)cc1)NC1CC2CCCC(C1)N2C1CCCC1 (stereo not given)	/	-19.0	/	/	-15.3	/
CC(NC(=O)CSc1n[nH]c(N)n1)c1ccccc1 (stereo not given)	/	3.9	-1.3%	4.4	3.5	19.8
O=C(COC(=O)c1cc([N+](=O)[O-])ccc1N1CCCC1)Nc1ccccc1OC(F)F	-4.4	?	21.2%	-11.7	-3.7	6.7
COc1ccc(-c2nnc3ccc(SC)nn23)cc1	2.4	-86.3*	10.9%	-4.5	14.3	-0.7
CCn1c(C(O)c2ccc(C)cc2)nc2ccccc21 (stereo not given)	-4.6	0.0	-4.2%	50.6	0.4	9.5
O=[N+]([O-])c1ccc(N2CCN(Cc3cccc([N+](=O)[O-])c3)CC2)cc1	-7.6	-19.7	-7.3%	-39.9*	-13.3	-1.9
Cc1cc(C)n(CCCNC(=O)C2CCC(=O)N(CCc3ccc(Cl)cc3)C2)n1 (stereo not given)	-0.8	1.3	5.2%	-3.5	2.2	0.1
O=S(=O)(c1ccc(OCC(O)CN2CCC(Cc3ccccc3)CC2)cc1)N1CCOCC1 (stereo not given)	-3.4	-58.6*	/	-12.2	-32.2	16.0
COc1ccc(OCC(=O)Nc2cccc(-c3nc4ccccc4s3)c2C)cc1	-1.1	/	0.7%	-15.5	9.0	35.0*
Cc1ccc(OCC(=O)Nc2ccc(S(=O)(=O)N(C)C3CCN(C)CC3)cc2)c(C)c1	-11.4	1.0	-1.5%	-24.0	-7.0	19.7
CCOc1ccccc1NC(=O)CSc1cc(=O)n(CC)c2ccccc12	3.5	/	5.2%	-6.6	1.4	19.7
CCN(CC)S(=O)(=O)c1ccc(C(=O)/C=C/c2ccc(-c3ccc([N+](=O)[O-])cc3)o2)cc1	-7.8	9.5	-2.2%	-54.1*	0.5	8.8
Cc1ccc(NC(=O)COC(=O)C2CC3C=CC2C3)cc1S(=O)(=O)N1CCCCC1 (stereo not given)	8.8	0.5	-0.7%	-21.0	47.0*	5.9
Cc1ccc(C(=O)COC(=O)CCNS(=O)(=O)c2ccccc2F)cc1	/	21.5	-2.7%	/	-2.1	/
COc1ccc(C(CNC(=O)c2cccc(S(=O)(=O)Nc3ccc(C)cc3)c2)N2CCCCC2)cc1 (stereo not given)	-5.7	-63.9*	1.5%	-4.5	-32.7	8.8
O=C(CNC(=O)c1cccc(F)c1)N/N=C/c1ccc(O)c([N+](=O)[O-])c1	-6.4	-28.6	7.1%	-4.6	-14.2	-0.4
SMILES	D1 potentiator	D3 antag	ERG Ets-DNA blk	D1 antagonist	DRD3 agonist	D1 ag
Cn1cccc1/C=N/n1c(-c2ccc(Cl)cc2Cl)n[nH]c1=S	-2.4	-3.1	-12.2%	2.9	-9.5	43.9*
COc1ccc(N2CCN(Cc3nnc(-c4ccc5c(c4)OCO5)o3)CC2)cc1	-2.8	/	-9.1%	-14.0	4.1	4.6
O=C(NCc1ccc(F)cc1)c1ccc2c(Cl)c3c(nc2c1)CCCC3	4.2	/	2.6%	10.1	-13.5	2.8
CCOc1cc(/C=C2\N=C(SC(C)C(N)=O)N(c3ccc(OC(F)F)cc3)C2=O)ccc1O (stereo not given)	-6.3	-56.5*	99.8%	14.0	-13.0	47.1*
O=C(CCN1C(=O)c2ccccc2C1=O)N1CCN(c2ccccc2)CC1	-0.2	3.7	-3.0%	-0.8	18.5	1.9
CCOC(=O)N1CCN(C(=O)c2ccc(Cl)c(S(=O)(=O)N3CCCC3)c2)CC1	33.5*	-24.2	-14.6%	-1.8	-1.5	0.3
O=c1oc2cc(OCc3ccc(F)cc3F)ccc2cc1-c1ccccn1	-7.8	8.8	-9.4%	-26.0	2.3	3.7
Cc1[nH][nH]c(=O)c1C(c1ccc(-c2cccc(Cl)c2)o1)c1c(C)[nH][nH]c1=O	-3.8	-28.2	-2.3%	9.1	-12.4	0.0
O=C(Cn1ncc2c3ccccc3n(Cc3ccc(F)cc3)c2c1=O)NCc1ccccn1	-1.0	/	3.9%	12.0	-6.9	1.2
Cc1ccc(S(=O)(=O)N2CCC(C(=O)NCc3ccccc3Cl)CC2)cc1	-1.2	-11.8	1.5%	-11.5	14.8	-2.5
CN(C)CCCNC(=O)C(=O)Nc1cc2c3c(c1)CCC(=O)N3CCC2	3.4	-7.7	-10.1%	10.0	-0.1	1.5
COc1ccc(-c2csc(N(CCCN(C)C)C(=O)c3ccccc3C)n2)cc1	-11.3	-9.8	-2.2%	-54.1*	-25.2	33.4*
CC1CCN(c2oc(-c3ccc(COc4ccc(Cl)cc4)o3)nc2C#N)CC1	1.1	/	11.1%	1.8	-9.1	-1.9
CSCCC(NC(=O)COc1ccccc1)C(=O)N1CCC(C(N)=O)CC1 (stereo not given)	/	7.0	-1.1%	-30.7*	-4.2	0.5
O=C(C(O)c1ccc(Br)cc1)N1CCC(Nc2ccc3[nH]ncc3c2)CC1 (stereo not given)	/	-81.0*	/	/	-6.6	/
C[C@@H]1CCC2[C@](C)(CO)[C@@H](O)CC[C@]2(C)[C@@]12CCC(CO)(CCO)O2 (stereo not given in full)	-10.8	-2.2	-3.1%	-2.1	0.2	0.0
Cc1nn(C)c(C)c1/C=N/NC(=O)C(C)(C)Oc1ccc(Cl)cc1	3.4	-11.7	-7.2%	-38.4*	-10.8	-0.4
Cc1ccc(Sc2ncnc3onc(C)c23)c(C)c1	-2.8	-10.4	-4.3%	/	-3.3	-2.8
S=C(Nc1ccc(Cl)cc1)NC1CC2CCC(C1)N2Cc1ccccc1 (stereo not given)	8.4	-76.0*	-1.5%	-42.7*	-14.2	52.0*
CCC(=O)N1c2ccccc2CC1C(=O)N1CCN(c2cccc(Cl)c2)CC1 (stereo not given)	-1.1	/	12.3%	-3.2	-2.3	-0.7
O=[N+]([O-])c1cccc(C2NCC(c3ccccc3Cl)c3c2[nH]c2ccccc32)c1 (stereo not given)	-5.0	-64.1*	-2.3%	-9.5	-11.8	0.5
CC(NC(=O)[C@H](NC(=O)[C@@H]1Cc2ccccc2CN1)c1ccccc1)c1ccccc1 (stereo not given in full)	1.2	-20.1	5.3%	-4.6	13.7	8.5
Cc1ccc(C)c(N2CCN(C(=O)NCc3noc4ccccc34)CC2)c1	-2.4	/	4.1%	-41.9*	6.6	1.2
